Source: PubChem BioAssay (National Center for Advancing Translational Sciences (NCATS))
In the library only some 1.7% were active in any assay of this set; here they are far more common.
GLP-1R agonist: GLP-1 receptor (human) agonism | HEK293 GLP-1R CRE-luciferase, luminescence, 4-6 h; cells express a hypersensitive GLP-1R form | Potency, µM (titrated, usually from 45.6 µM), for inactives: top-dose activation, usual class: activators | actives 0.007% (n = 380,000) | AID 624172; also: potency is read from the fitted curve at half-maximal effect; % of control where 0% means no effect
GLP-1R inv ag: acts as inverse agonist at human GLP-1 receptor | P43220 | HEK293 GLP-1R CRE-luciferase, luminescence, 24 h; GLP-1R form is constitutively active | Potency, µM (doses to about 38.3 µM), for the others: at the highest dose activity change, negative = inhibition, usual class: inhibitors | actives 1.6% (n = 410,000) | AID 624417; also: potency is read from the fitted curve at half-maximal effect; % is scaled to controls: 0 for no effect and ±100 for the full control effect; nearly all actives have a fitted effect of over 55% in size
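GLP-1R inverse agonism mode: basal reporter luminescence in engineered HEK293 cells measured after one day of compound exposure at 37 deg C, with a 12 min room-temperature detection step.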
LDHA inh: LDHA (human) enzyme inhibition. purified LDHA, NADH/diaphorase-resazurin fluorescence; stronger effect = lower value. activity change, % (values are at about 110 or 230 µM). actives 0.15% (n = 480,000). AID 1347041; in the data active = activity change below about -30%; inconclusive = mostly about -25% to -30%;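 also: plate controls were DMSO wells for no effect and wells without enzyme for full effect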
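Enzyme activity of human lactate dehydrogenase 5 (2 nM; 0.06 mM NADH, 0.2 mM pyruvate, 5 min, RT) is measured via a resazurin/diaphorase fluorescence readout of residual NADH.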
IDH1 R132H inh: human IDH1 R132H inhibition; O75874; IDH1-R132H enzyme, NADPH consumption, diaphorase/resazurin fluorescence; Potency, µM (highest dose often 76.6 µM), for the others: at the highest dose activity change, negative = inhibition, hits mostly inhibitors; actives 0.093% (n = 390,000); AID 602179; also: potency is read from the fitted curve at half-maximal effect; % is scaled to controls: 0 for no effect and ±100 for the full control effect; nearly all actives have a fitted effect of over 65% in size
Target sequence (O75874 whole entry R132H, stated change not applied): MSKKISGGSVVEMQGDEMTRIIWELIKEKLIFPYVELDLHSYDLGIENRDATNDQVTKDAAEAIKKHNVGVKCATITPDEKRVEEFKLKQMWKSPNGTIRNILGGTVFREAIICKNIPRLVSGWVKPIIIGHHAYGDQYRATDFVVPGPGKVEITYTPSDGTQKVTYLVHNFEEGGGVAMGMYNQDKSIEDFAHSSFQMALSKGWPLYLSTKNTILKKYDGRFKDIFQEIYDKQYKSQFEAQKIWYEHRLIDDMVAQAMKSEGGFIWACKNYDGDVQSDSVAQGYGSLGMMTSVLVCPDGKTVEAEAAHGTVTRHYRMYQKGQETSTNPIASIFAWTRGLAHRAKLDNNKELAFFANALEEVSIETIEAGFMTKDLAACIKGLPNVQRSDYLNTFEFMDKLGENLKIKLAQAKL
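IDH1-R132H (0.5 ug/mL dispensed) in pH 7.5 Tris buffer was preincubated 30 min with compound, then given a substrate mix of 0.016 mM NADPH and 2 mM alpha-KG for 80 min at room temperature; remaining NADPH was read by diaphorase/resazurin fluorescence.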
PTHR1 ag: activates the human parathyroid hormone receptor PTHR1. actives 0.075% (n = 410,000). HEK293 GP2 PTHR1 cells, GloSensor cAMP luminescence, 1 h. Potency, µM (series often up to 115 µM), for inactives: at the top dose activation, usual class: activators. Q03431; also: potency is read from the fitted curve at half-maximal effect; nearly all actives have a fitted effect of over 55% in size
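HEK-293-derived GP2 cells expressing PTHR1 and a GloSensor cAMP reporter, 3,000/well, plated overnight, given luciferin plus IBMX (each 0.5 mM as added) for 1 h at 37 °C, then compound for 1 h at 37 °C. Luminescence was read after 15 min at room temperature.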
HEK293 tox: cytotoxicity counter-screen for GLP-1 receptor inverse agonists. HEK293 cAMP-luciferase reporter cells, luminescence, 24 h. Potency, µM (titrated, usually from 38.3 µM), without a hit: at the top dose activity change, negative = inhibition, usual class: inhibitors. actives 0.13% (n = 410,000). AID 624418;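 also: loss of luciferase light is scored as toxicity; potency is read from the fitted curve at half-maximal effect; % is scaled to controls: 0 for no effect and ±100 for the full control effect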
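Quantitative HTS format, 1536 wells, 200 cells/uL seeded. Compounds: 23 nL, 24 h, 37 °C. Detection: luciferase reagent, luminescence at 12 min RT; decreased signal taken as cytotoxic.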
An asterisk follows results filed as active; i = inactive; ? = inconclusive; · = no result shown; [ ] = remark or other dose. Unless noted, calls follow the shape of the dose curve; as a rule, active = well fitted curve in the direction sought with a large enough effect; inconclusive = small, poorly fitted or top-dose-only effect, or another doubt; inactive = no such curve, though single readings can be large; an effect the other way counts as inactive or inconclusive.

SMILES	GLP-1R agonist	GLP-1R inv ag	LDHA inh	IDH1 R132H inh	PTHR1 ag	HEK293 tox
C[C@@H](C(=O)Nc1ccc(N(C)C)cc1)n1nnc2ccccc2c1=O	·	·	-2	·	·	·
CC(C)(C)C(c1nc2ccccc2[nH]1)n1c(-c2ccsc2)nc2ccccc21 (stereo unspecified)	·	10µM*	5	·	i	?
FC(F)(F)Sc1ccc(N=Cc2c3ccccc3cc3ccccc23)cc1	·	·	-1	·	·	·
CCOC(=O)C1=C(c2ccccc2)Nc2ncnn2C1c1ccc(C(=O)O)cc1 (stereo unspecified)	-1%	13%	-1	5%	i	1%
CCCCCCNC(=O)c1c(O)c2cccc3c2n(c1=O)CCC3	-1%	6%	-7	4%	-14%[57.5 µM]	65%
CCc1ccc(C(=O)NCCOC)o1	·	·	-3	·	·	·
O=C(Nc1cccc(S(=O)(=O)Nc2ccccc2F)c1)c1cncn1-c1ccc(F)cc1	·	·	3	·	·	·
c1ccc2c(c1)ncn2-c1ncnc2sc3c(c12)CCCC3	5%	4.5µM*	-5	5%	i	-29%
CC(CCCN(C)C)C(Cc1ccccc1)c1ccccc1 (stereo unspecified)	4%	11µM*	-1	2%	i	-8%
O=C(c1ccco1)N1CCN(C(=O)c2cnn3c2NC(c2cccs2)CC3C(F)(F)F)CC1 (stereo unspecified)	12%	4%	-7	-2%	-11%[57.5 µM]	1%
CC(=O)c1cn(CC(=O)NCc2ccccc2)c2ccccc12	·	·	7	·	·	·
COc1ccc(-n2cc(CNC(C)c3ccncn3)c(-c3cccc(F)c3)n2)cc1 (stereo unspecified)	8%	?	-3	0%	i	3%
Cc1cccc(Cn2nc(C(C)(C)C)cc2C(=O)Nc2ccc(F)cc2)c1	0%	5µM*	-1	-7%	-32%	?
Cc1cccc(NC(=O)c2ncoc2-c2cccs2)c1C	·	·	3	·	·	·
Cc1[nH]nc2ncc(C(=O)c3ccccc3O)cc12	-11%	10µM*	24	8%	?	-5%
CC1(C)Cc2c(cnn2-c2ccccc2)-c2c1c1ccccc1n2CC(O)CBr (stereo unspecified)	-8%	7.1µM*	-1	?	i	-28%
CCc1ccc(CNC(=O)c2ccc(-c3nc(CS(=O)(=O)c4ccccc4)c(C)o3)cc2)cc1	·	-6%	2	-1%	-20%	2%
COc1ccc(-n2nc3c(N4CCC(C(=O)NCC(C)c5ccccc5)CC4)nnc(C)c3c2C)cc1 (stereo unspecified)	21%	10µM*	-12	-1%	i	?
COc1ccc(C(CNC(=O)CCNS(=O)(=O)c2ccc(Br)cc2)N2CCCC2)cc1 (stereo unspecified)	-1%	?	0	3%	i	-17%
COC(=O)/C(C#N)=C/c1c(N2CCN(c3ccccc3)CC2)nc2ccccn2c1=O	20%	38%	2	-3%	i	-5%
CCN(c1ccccc1)S(=O)(=O)c1ccc(N2CCN(c3ccc(O)cc3)CC2)nc1	4%	4.5µM*	16	15%	-43%	-26%
COc1cccc(-c2csc(N3CCN(C(=S)Nc4cccc(Cl)c4)CC3)n2)c1	-7%	10µM*	-7	4%	-15%	-7%
CC(=NNC(=S)N1CCN(C2CCCCCC2)CC1)c1ccccn1	6%	-70%	-3	3%	11%	0.32µM*
O=C(CN1CCCC1)Nc1ccc(Oc2ccc(NC(=O)CN3CCCC3)cc2)cc1	6%	1.8µM*	1	4%	i	?
COc1cccc(C(=O)Nc2ccc3oc(-c4ccc(OC)c(Cl)c4)nc3c2)c1	·	·	-7	·	·	·
SMILES	GLP-1R agonist	GLP-1R inv ag	LDHA inh	IDH1 R132H inh	PTHR1 ag	HEK293 tox
COc1ccc(-c2nnc(SCC(=O)N(C)Cc3ccccc3)o2)cc1OC	·	5%	1	-1%	-35%	-2%
O=C(Cc1ccc(F)cc1)NCCS(=O)(=O)N1CCN(c2cccc(Cl)c2)CC1	0%	10µM*	-3	2%	-43%	2%
O=C(OCc1ccccc1)N1CCC2CC1c1cc(/C=C/CCCSc3ncccn3)ccc12 (stereo unspecified)	20%	?	-34*	-13%	-52%	3%
CC(C)(C)OC(=O)N1CCC(c2cc(=O)n3[nH]cc(C(=O)NC4CCCC4)c3n2)CC1	2%	24%	-1	-31%	-1%	3%
COc1cccc(C(=O)NCC(C)(C)SCc2ccc(F)cc2)c1	12%	11µM*	-1	3%	i	0%
CCCCCCNC(=O)c1cc(N)nc(Cl)c1	·	·	-1	·	·	·
CC(N(C)CC(=O)NC(N)=O)C(C)(C)C (stereo unspecified)	·	·	13	·	·	·
COc1cccc(CN(C)C(=O)C(Cc2ccccc2)NC(=O)c2ccccc2)c1OC (stereo unspecified)	7%	8.9µM*	-4	9%	-17%	-17%
COc1cc(OC)c(NC(c2nnc(-c3ccccc3)o2)c2ccc(F)cc2Cl)cc1Cl (stereo unspecified)	·	?	4	3%	-24%	1%
Cc1ccc(SCCN2CCN(Cc3ccccc3)CC2)cc1	-1%	?	-31*	5%	-22%	-12%
CC(=O)N1CCN(CC(=O)Nc2ccc(C)c(S(=O)(=O)N(C)C)c2)CC1	0%	4%	-11	5%	i	2%
CCN(CC(=O)Nc1ccccc1C(F)(F)F)C(=O)c1ccccc1OCc1ccc(F)cc1	-1%	10µM*	-3	2%	-26%	-2%
CCCc1cc(=O)n2nc(N(C)CC(=O)Nc3ccccc3Br)sc2n1	·	·	-13	·	·	·
CCOCCn1c(CN2CCN(C(=O)OCC)CC2)nc2c1c(=O)n(C)c(=O)n2C	·	·	-5	·	·	·
C/C(=N\NC(=S)NCc1ccccc1)c1cccs1	19%	?	-3	5%	1%	3.5µM*
CN(Cc1ccccc1)C(=O)c1n[nH]c(=O)c2ccccc12	·	·	0	·	·	·
O=C(CCl)N1CCN2C(=O)c3ccccc3C12c1ccc(Cl)cc1 (stereo unspecified)	-1%	?	-2	-26%	-34%	11%
CC(C)(C)c1ccc(C(=O)CCC(=O)NCc2ccccc2)cc1	15%	7.9µM*	-2	0%	-19%	-20%
Cc1ccc(C(c2sc3nc(C)nn3c2O)N2CCN(c3ccccc3F)CC2)cc1 (stereo unspecified)	-7%	8.9µM*	1	9%	3%[57.5 µM]	-16%
Cc1ccc(Nc2nc3ccccc3nc2NS(=O)(=O)c2ccc(F)cc2)cc1F	·	·	0	·	·	·
Cc1ccc(CNC(=O)c2ccc([N+](=O)[O-])o2)cc1	-7%	0%	1	2%	i	-14%
